Measurements from PMC4336329 (PLoS ONE, 2015).
Among all 310,000 compounds or so, about 14,000 (4.5%) showed an effect of 50% or more. Effects have a minus sign here. The entries come from a sample that favours strong results as a whole.

Target: human ether-à-go-go-related gene (hERG) potassium channel (human, UniProt Q12809)
Assay: primary screen, population patch clamp on CHO cells stably expressing hERG; higher = less effect of the substance
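Further: peak tail current of the secondary pulse compared with the same well before compound.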

human ether-à-go-go-related gene (hERG) potassium channel, sequence (Q12809 whole entry, looked up): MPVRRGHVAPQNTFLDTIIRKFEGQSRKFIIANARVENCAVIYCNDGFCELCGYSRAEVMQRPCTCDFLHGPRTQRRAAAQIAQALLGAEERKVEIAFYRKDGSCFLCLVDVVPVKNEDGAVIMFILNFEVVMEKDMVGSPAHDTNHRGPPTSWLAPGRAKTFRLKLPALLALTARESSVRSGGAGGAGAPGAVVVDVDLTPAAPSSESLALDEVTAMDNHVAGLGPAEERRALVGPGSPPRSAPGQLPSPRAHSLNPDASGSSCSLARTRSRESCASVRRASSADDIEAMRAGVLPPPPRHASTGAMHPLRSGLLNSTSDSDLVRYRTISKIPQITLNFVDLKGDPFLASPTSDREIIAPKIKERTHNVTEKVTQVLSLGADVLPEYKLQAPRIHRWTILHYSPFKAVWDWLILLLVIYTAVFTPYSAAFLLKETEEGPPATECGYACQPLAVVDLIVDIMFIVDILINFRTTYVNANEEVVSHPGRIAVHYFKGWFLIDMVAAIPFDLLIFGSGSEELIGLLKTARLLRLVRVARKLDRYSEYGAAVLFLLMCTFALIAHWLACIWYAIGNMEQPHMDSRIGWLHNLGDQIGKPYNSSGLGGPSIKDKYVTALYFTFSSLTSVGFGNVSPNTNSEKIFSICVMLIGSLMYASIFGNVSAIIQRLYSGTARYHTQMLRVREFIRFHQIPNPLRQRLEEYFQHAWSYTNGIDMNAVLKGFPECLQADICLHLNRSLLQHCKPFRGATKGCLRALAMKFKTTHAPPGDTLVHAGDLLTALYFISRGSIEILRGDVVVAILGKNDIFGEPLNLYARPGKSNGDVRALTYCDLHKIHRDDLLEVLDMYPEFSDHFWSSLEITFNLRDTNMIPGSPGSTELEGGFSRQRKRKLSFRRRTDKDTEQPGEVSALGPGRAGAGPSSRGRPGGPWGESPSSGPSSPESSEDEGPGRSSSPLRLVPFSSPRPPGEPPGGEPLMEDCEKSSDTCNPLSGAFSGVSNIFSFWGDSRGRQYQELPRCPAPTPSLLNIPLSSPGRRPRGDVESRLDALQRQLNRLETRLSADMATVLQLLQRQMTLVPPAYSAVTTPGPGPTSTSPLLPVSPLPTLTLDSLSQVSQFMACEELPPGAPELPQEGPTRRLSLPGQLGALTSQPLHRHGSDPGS

| Structure (SMILES) | hERG current change (%, negative = inhibition) at 10uM [%] |
| --- | --- |
| Cc1ccc2c(c1)c1c3n2CCN(CC#N)C3CCC1 (stereo not drawn) | 2.24 |
| COCCNC(=O)c1cc2c(-c3ccccc3F)nn(C)c2s1 | -6.2 |
| N#C/C(=C\c1ccccc1)C(=O)Nc1ccccn1 | 12.7 |
| COc1ccc(C(c2nnnn2Cc2cccs2)N2CCN(c3ccccc3)CC2)cc1OC (stereo not drawn) | -63.5 |
| Cc1ccc(S(=O)(=O)NC(=NC2CCCCC2)c2ccc(F)cc2)cc1 | -4.09 |
| O=C(CNCc1ccco1)Nc1cc(S(=O)(=O)N2CCOCC2)ccc1N1CCCC1 | -14.4 |
| CC(=O)c1ccc([N+](=O)[O-])cc1 | 15.7 |
| O=C(NCC(c1ccco1)N1CCCC1)c1ccc(S(=O)(=O)Nc2ccccc2Cl)cc1 (stereo not drawn) | -11.6 |
| CCOC(=O)/C(C#N)=C/c1ccc(N2CCCCC2)cc1 | -60.9 |
| CCOC(=O)C1CCN(C(=O)c2cc3c(C)cc(C)cc3[nH]2)CC1 | -15.2 |
| Cc1csc(NC(=O)CSc2nnc(-c3ccoc3C)o2)n1 | 4.99 |
| COc1ccc(OC)c(S(=O)(=O)Oc2ccc(N)c3ccccc23)c1 | 7.83 |
| O=C(CNc1cccc(S(=O)(=O)N2CCOCC2)c1)Nc1ccc(C(F)(F)F)cc1 | -44.2 |
| CC(C)CCn1c(SCC(N)=O)nc2c1c(=O)n(C)c(=O)n2C | 6.57 |
| CCOC(=O)C1CCN(C(=O)c2cc(-c3ccncc3)nc3ccccc23)CC1 | -67.2 |
| C=C(C)c1cccc(C(C)(C)NC(=O)NC2CN3CCC2CC3)c1 (stereo not drawn) | 1.14 |
| Cc1csc(NC(=O)CSc2nnc(-c3ccco3)n2C)n1 | -31.6 |
| Cl.N=c1sccn1CC(=O)NC(c1ccccc1)c1ccccc1 | -63.3 |
| CSCCC(NC(=O)c1ccc(Cl)cc1Cl)C(=O)OCC(N)=O (stereo not drawn) | -5.4 |
| COc1cccc(-c2nn(-c3ccc(C)cc3)cc2C(=O)N(C)CC(=O)Nc2cccc(F)c2)c1 | 0.34 |
| Cc1nonc1NC(=O)CSc1nnc(-c2ccoc2C)n1C | 4.89 |
| COc1ccc(CCNC(=O)c2ccc(Cl)c(S(=O)(=O)N3CCCCCC3)c2)cc1 | -34.2 |

| Structure (SMILES) | hERG current change (%, negative = inhibition) at 10uM [%] |
| --- | --- |
| Cc1cccc(C(=O)NN2C(=O)C3C(c4ccccc4)C=CC(c4ccccc4)C3C2=O)c1 (stereo not drawn) | 3.83 |
| CN1CCN(C(=O)C2CCCN(S(=O)(=O)c3ccc(Cl)cc3)C2)CC1 (stereo not drawn) | -18.8 |
| COc1ccc(C(=O)C2CCCN(Cc3nc4ccccc4nc3C)C2)cc1OC (stereo not drawn) | -84.9 |
| Cc1cccc(NC(=O)C2CCN(C(=O)c3ccc(F)cc3)CC2)n1 | -0.274 |
| CCn1c(=O)c2sccc2n2c(CCCC(=O)NC3CCN(Cc4ccccc4)CC3)nnc12 | -6.43 |
| COC(=O)c1ccc(NS(=O)(=O)c2ccc(SC)cc2)cc1 | -2.34 |
| Cc1cc(=O)n(C)c(=O)n1CCCCOc1cccc([N+](=O)[O-])c1 | -14.5 |
| CCCCc1cc(=O)oc2cc(C)cc(OCC(=O)NCC3CCC(C(=O)O)CC3)c12 (stereo not drawn) | -1.21 |
| CN1CCCC(C(=O)c2ccc(Cl)cc2)C1 (stereo not drawn) | -23 |
| Cc1ccc(CNC(=O)c2ccccc2NS(=O)(=O)c2ccc(Cl)nc2)cc1 | 12.6 |
| COc1ccc(CNC2CCN(Cc3ccccc3)CC2)cc1 | -54.2 |
| N#CC1(NC(=O)CSc2nnc(C3CC3)n2C2CC2)CCCCC1 | -8.52 |
| COc1ccc(C(=O)Nc2ccc3c(c2)nc(CN2CCCC2)n3C)cc1 | -44.4 |
| Cn1c(SCC(=O)c2cccs2)nnc1-c1ccco1 | 11.8 |
| OCC[n+]1c2ccccc2nc2ccc(N3CCOCC3)cc21.[O-][Cl+3]([O-])([O-])[O-] | 3.86 |
| COc1ccc(C(=O)N/C(=C\c2cn(S(=O)(=O)N(C)C)c3ccccc23)C(=O)N2CCN(C)CC2)cc1 | -50.8 |
| CC(=O)Nc1cccc(NC(=O)CSc2nnc(Cc3cccn3C)n2-c2ccc(C)cc2)c1 | -11.9 |
| O=C(NCc1ccccc1)N1CCC(CO)(Cc2cccc(F)c2)CC1 | -12.8 |
| CS(=O)(=O)Nc1ccc(C2=NN(C(=O)c3ccco3)C(c3ccc(F)cc3)C2)cc1 (stereo not drawn) | -81.1 |
| Cc1c(C(=O)NCc2ccccc2CN2CCCC2)oc2ccc(F)cc12 | -74 |
| CCN(CC)CCNC(=O)Cn1cnc2sc(C)c(S(=O)(=O)N3CC(C)CC(C)C3)c2c1=O (stereo not drawn) | 24.8 |
| COc1ccccc1NC(=S)N1CCC(c2nc3cc(C)c(C)cc3[nH]2)CC1 | -21 |

| Structure (SMILES) | hERG current change (%, negative = inhibition) at 10uM [%] |
| --- | --- |
| O=[N+]([O-])c1cccc(S(=O)(=O)N2CCC(c3nc(-c4ccncc4)no3)CC2)c1 | 1.54 |
| CCOCCCNc1nc2nc3ccc(C)cn3c(=O)c2cc1C(=O)NCC1CCCO1 (stereo not drawn) | -77.7 |
| CCOc1ccccc1NC(=O)c1nnn(CC(=O)Nc2cc(C)cc(C)c2)c1N | 15.7 |
| Cc1c(C)n(CCCN(C)C)c2ncnc(Nc3ccc(F)cc3)c12 | -50.8 |
| COc1ccccc1C(=O)NCCSCc1c(F)cccc1Cl | -15.4 |
| Cc1ccccc1CC1(CO)CCCN(C(=O)Cc2c(F)ccc(F)c2F)C1 (stereo not drawn) | -0.736 |
| CN(C)CC/C=C1/c2ccccc2Sc2ccc(Cl)cc21 | -8.11 |
| CC(C)Oc1ccc(C(CC(=O)O)NC(=O)Cc2ccc(Cl)cc2)cc1 (stereo not drawn) | 24.8 |
| O=C(c1cccs1)N1CCC(C(=O)N2CCN(Cc3ccc4c(c3)OCO4)CC2)CC1 | -59.9 |
| Oc1ccccc1C(=S)N1CCN(C(=S)c2ccccc2O)CC1 | 18.4 |
| O=C(Nc1ccnn1C1CCN(C/C=C/c2ccccc2)CC1)c1ccccc1Cl | -83.8 |
| COCCNC(=O)c1c(N)n(Cc2ccco2)c2nc3ccccc3nc12 | -6.12 |
| CN(C)c1ccc(C(=S)N2CCCCCC2)cc1 | -5.79 |
| CC(=O)c1ccc(N2CCN(C(=O)CCc3ccccc3)CC2)cc1 | -54.1 |
| CCOC(=O)C1=C(N)n2c(s/c(=C/c3ccco3)c2=O)=C(C(=O)OC)C1c1ccco1 (stereo not drawn) | -2.57 |
| O=C(CN1CCOCC1)Nc1ccccc1F | 0.862 |
| COc1ccc(-c2nc3cccc(C)n3c2NCC2CCCO2)cc1O.Cl (stereo not drawn) | -5.6 |
| N#CC1=C2SCN(Cc3ccccc3)CN2C(=O)CC1c1cccs1 (stereo not drawn) | 6.44 |
| COc1ccccc1CNC(=O)C1CCCN(S(C)(=O)=O)C1 (stereo not drawn) | 9.4 |
| O=C(CCc1ccc(S(=O)(=O)NCCc2ccccc2)cc1)N1CCN(Cc2ccc3c(c2)OCO3)CC1 | -48.5 |
| Cc1cccc(N2CCN(C3=NC(=O)C(Cc4ccccc4)S3)CC2)c1 (stereo not drawn) | -30.7 |
| CN1C2C=C(N(CCc3ccccc3)C(=O)c3ccc(Cl)cc3)CC1CC2.Cl (stereo not drawn) | -74.8 |

| Structure (SMILES) | hERG current change (%, negative = inhibition) at 10uM [%] |
| --- | --- |
| COC(=O)C(NC(=O)c1ccccc1Cl)(Nc1ncc(S(=O)(=O)c2ccc([N+](=O)[O-])cc2)s1)C(F)(F)F (stereo not drawn) | -32.8 |
| Clc1ccc(C(c2ccccc2)N2CCNCC2)cc1 (stereo not drawn) | -22.7 |
| O=C(c1ccc(Br)s1)N1CCN(c2ncccn2)CC1 | -20.3 |
| O=C(CSc1ccccc1Cl)N1CCC(c2nc3ccccc3s2)CC1 | -7.4 |
| COc1ccccc1N(C)S(=O)(=O)c1ccc(C(=O)Nc2nccs2)cc1 | -30.5 |
| CCCCOc1ccc([N+](=O)[O-])cc1C(=O)O | 24.9 |
| CCCCNC(=O)c1onc(CSc2ccc(F)cc2)c1C(=O)NCCCC | -10.2 |
| COCCCn1cc(C(=O)c2cc(OC)ccc2OCC(=O)N2CCCCC2C)cc(C#N)c1=O (stereo not drawn) | -22.9 |
| Cc1cc(NC(=O)c2cc(CC(C)C)on2)n(-c2ccccc2)n1 | 9.57 |
| COc1ccc(NC(=S)N(CCN2CCCCC2)Cc2ccco2)cc1 | -57.5 |
| Cc1ccc(CNC(=O)C2CCCC2)cc1 | 8.93 |
| CCc1ccc(NC(=S)NC2CC3CCC(C2)N3Cc2ccco2)cc1 (stereo not drawn) | -45.5 |
| CCC(c1nnnn1CCOC)N1CCN(Cc2ccccc2OC)CC1.Cl (stereo not drawn) | -6.05 |
| O=C1CS/C(=N\C(=O)N2c3ccccc3Sc3ccccc32)N1 | 5.96 |
| CCN(CC)C(=O)C1CCN(Cc2ccc(OCc3ccccc3)c(OC)c2)CC1.O=C(O)C(=O)O | -32 |
| CC(C)Cn1c(N)c(C(=O)COC(=O)CCc2nc3ccccc3s2)c(=O)n(C)c1=O | -69.3 |
| COCCn1c(C)cc(C(=O)CSc2nnnn2C2CCCC2)c1C | -69 |
| CCc1ccc(Nc2cc(C(=O)NCCCN3CCOCC3)c3ccccc3n2)cc1 | -35.5 |
| O=C(CCc1ccccc1Cl)NC1CCCN(c2ccc(C(F)(F)F)cn2)C1 (stereo not drawn) | 13.4 |
| O=C(/C=C/c1ccccc1Cl)NCc1ccccc1 | 10.2 |
| S=C(NCc1ccc(Cl)c(Cl)c1)Nc1ccc2c(c1)OCO2 | -6.19 |
